Results taken from PubChem BioAssay (NCI).
About 83,000 compounds went through this panel and 20% of them were active in at least one assay; those are over-represented in the sample as a whole.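 Single-concentration screen, 48 h exposure, 96-well plates. Endpoint: percent growth. Below 10 = active.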 Active and inactive are the calls of the source.

Experiments:
Assay in all cases: NCI-60 one-dose screen, 48 h (100 = growth as untreated, 0 = no growth, -100 = all killed)
Settings in all cases: 10 µM unless noted
HCT-15 colon = tested on: HCT-15 colon
HT29 colon = tested on: HT29 colon
SNB-75 CNS = tested on: SNB-75 CNS
SNB-19 CNS = tested on: SNB-19 CNS
U251 CNS = tested on: U251 CNS
PC-3 prostate = tested on: PC-3 prostate
UACC-62 melanoma = tested on: UACC-62 melanoma
LOX IMVI melanoma = tested on: LOX IMVI melanoma
SK-MEL-28 melanoma = tested on: SK-MEL-28 melanoma
SK-MEL-2 melanoma = tested on: SK-MEL-2 melanoma
EKVX NSCLC = tested on: EKVX NSCLC
SN12C renal = tested on: SN12C renal
UO-31 renal = tested on: UO-31 renal
TK-10 renal = tested on: TK-10 renal
ACHN renal = tested on: ACHN renal
CAKI-1 renal = tested on: CAKI-1 renal
A498 renal = tested on: A498 renal
CCRF-CEM leukemia = tested on: CCRF-CEM leukemia
MOLT-4 leukemia = tested on: MOLT-4 leukemia
SK-MEL-5 melanoma = tested on: SK-MEL-5 melanoma

Measured: growth

CC(=O)Nc1ccc2c(c1)Cc1c(F)cccc1-2
inactive: HCT-15 colon 108% | HT29 colon 111% | SNB-75 CNS 73.7% | SNB-19 CNS 107% | U251 CNS 107% | PC-3 prostate 88.4% | UACC-62 melanoma 98.9% | LOX IMVI melanoma 103% | SK-MEL-28 melanoma 117% | SK-MEL-2 melanoma 128% | EKVX NSCLC 101% | SN12C renal 101% | UO-31 renal 49.2% | TK-10 renal 103% | ACHN renal 93% | CAKI-1 renal 87.2% | A498 renal 77.6% | CCRF-CEM leukemia 85.6% | MOLT-4 leukemia 111%

COc1ccc(Oc2nc(Nc3ccc(N4CCOCC4)nc3)ncc2NC(=O)c2cc(OC)cc(OC)c2)cc1
inactive: HCT-15 colon 52.9% | HT29 colon 77.8% | SNB-75 CNS 70.6% | SNB-19 CNS 80.6% | U251 CNS 84.2% | PC-3 prostate 67.9% | SK-MEL-5 melanoma 70.9% | UACC-62 melanoma 69.3% | SK-MEL-28 melanoma 79.8% | EKVX NSCLC 89.3% | SN12C renal 93.7% | UO-31 renal 56.3% | TK-10 renal 83.4% | ACHN renal 75.1% | CAKI-1 renal 67.3% | A498 renal 53.7% | CCRF-CEM leukemia 64.2%

Clc1ccc2c(NCCCN3CCN(c4nc(N5CCOCC5)nc5ccccc45)CC3)ccnc2c1
inactive: SNB-75 CNS 89.4% | SNB-19 CNS 21.7% | PC-3 prostate 37.5% | CAKI-1 renal 15.3% | A498 renal 71.2%
active: HCT-15 colon -32.8% | HT29 colon -19.2% | U251 CNS -14.3% | SK-MEL-5 melanoma -96.8% | UACC-62 melanoma -33.1% | SK-MEL-28 melanoma -85% | SK-MEL-2 melanoma -5.64% | UO-31 renal -85.9% | TK-10 renal -38% | ACHN renal -29.1% | CCRF-CEM leukemia 4.4%

Cc1cc(N2CCCCC2)nc(N(CCNc2ccnc3cc(Cl)ccc23)Cc2ccccn2)n1
inactive: HCT-15 colon 17.6% | HT29 colon 13.1% | SNB-75 CNS 80.3% | SNB-19 CNS 75% | U251 CNS 41.8% | PC-3 prostate 45.1% | SK-MEL-5 melanoma 48.8% | UACC-62 melanoma 67.5% | SK-MEL-28 melanoma 62.7% | EKVX NSCLC 53.7% | SN12C renal 62.3% | UO-31 renal 23.7% | TK-10 renal 83.8% | ACHN renal 62% | CAKI-1 renal 54.1% | A498 renal 37.7% | CCRF-CEM leukemia 31.8%

CCN(CC)CCOc1ccc(/C(=C(\C)c2ccc(F)c(OC)c2)c2ccc(Cl)cc2)cc1
active: HCT-15 colon 2.58% | HT29 colon 9.08% | SNB-19 CNS 8.37% | U251 CNS 3.13% | UACC-62 melanoma -44.8% | LOX IMVI melanoma -94.1% | SK-MEL-28 melanoma -64.6% | UO-31 renal 7.48% | MOLT-4 leukemia -1.16%
inactive: SNB-75 CNS 31.9% | PC-3 prostate 14.8% | SK-MEL-2 melanoma 67.7% | EKVX NSCLC 56.4% | SN12C renal 38% | TK-10 renal 49.5% | ACHN renal 25.8% | CAKI-1 renal 17.1% | A498 renal 48.1% | CCRF-CEM leukemia 13.9%

Clc1cnc(Nc2ccc(OCCN3CCCC3)cc2)nc1NCc1ccco1
inactive: HT29 colon 11.3% | SNB-19 CNS 38.6% | U251 CNS 19.6% | PC-3 prostate 28.7% | SK-MEL-5 melanoma 46.1% | UACC-62 melanoma 46.5% | SK-MEL-28 melanoma 51.7% | EKVX NSCLC 25.2% | CAKI-1 renal 10% | A498 renal 17.6%
active: HCT-15 colon 6.01% | SNB-75 CNS -3.83% | SK-MEL-2 melanoma -10.3% | SN12C renal 5.92% | UO-31 renal -3.47% | TK-10 renal 9.62% | ACHN renal -10.2% | CCRF-CEM leukemia 7.04%

C[C@]12CCC(=O)C[C@H]1CC[C@@H]1[C@@H]2CC[C@@]2(C)[C@H]1CC[C@]2(O)C(=O)CO
inactive: HCT-15 colon 104% | HT29 colon 99.4% | SNB-75 CNS 94.4% | SNB-19 CNS 108% | U251 CNS 121% | PC-3 prostate 102% | SK-MEL-5 melanoma 104% | UACC-62 melanoma 102% | SK-MEL-28 melanoma 108% | SK-MEL-2 melanoma 106% | EKVX NSCLC 107% | SN12C renal 101% | UO-31 renal 91.6% | TK-10 renal 131% | ACHN renal 96.7% | CAKI-1 renal 106% | A498 renal 97.1% | CCRF-CEM leukemia 105% | MOLT-4 leukemia 107%

C=C1C(=O)O[C@H]2[C@H]1CC/C(COC(=O)/C=C\C(=O)NCc1ccc(Cn3c(=O)sn(-c4ccc(Cl)cc4)c3=O)cc1)=C\CC[C@@]1(C)O[C@@H]21
active: HCT-15 colon -33.8% | HT29 colon -28.3% | SNB-75 CNS -83.5% | SNB-19 CNS -8.33% | U251 CNS -78.3% | PC-3 prostate -64.1% | UACC-62 melanoma -97.6% | LOX IMVI melanoma -84.9% | SK-MEL-28 melanoma -93.5% | SK-MEL-2 melanoma -64.7% | EKVX NSCLC -74.8% | SN12C renal -96.1% | UO-31 renal -100% | TK-10 renal -85.1% | ACHN renal -100% | CAKI-1 renal -69.9% | A498 renal -15.8% | CCRF-CEM leukemia -22.9% | MOLT-4 leukemia -36.7%

Clc1ccc2c(NCCCN3CCN(c4nc(-n5ccnc5)nc5ccccc45)CC3)ccnc2c1
active: HCT-15 colon -64.6% | HT29 colon -16.2% | SK-MEL-5 melanoma -94.8% | SK-MEL-28 melanoma -86.9% | CCRF-CEM leukemia 6.59%
inactive: SNB-75 CNS 100% | SNB-19 CNS 99.5% | U251 CNS 97.2% | PC-3 prostate 78.4% | UACC-62 melanoma 93.4% | SK-MEL-2 melanoma 97.7% | EKVX NSCLC 86% | SN12C renal 84.1% | UO-31 renal 43.5% | TK-10 renal 122% | ACHN renal 110% | CAKI-1 renal 86.3% | A498 renal 85.1%

Cc1cc(Cl)nc(N(CCCNc2ccnc3cc(Cl)ccc23)Cc2ccccn2)n1
inactive: HCT-15 colon 35.2% | HT29 colon 10.2% | SNB-75 CNS 64.1% | SNB-19 CNS 66.5% | U251 CNS 43.9% | PC-3 prostate 54.2% | SK-MEL-5 melanoma 34.1% | UACC-62 melanoma 55.9% | SK-MEL-28 melanoma 68% | SK-MEL-2 melanoma 64.2% | EKVX NSCLC 64.7% | SN12C renal 52.6% | UO-31 renal 27.2% | TK-10 renal 66.1% | ACHN renal 54.2% | CAKI-1 renal 48.5% | A498 renal 30.4% | CCRF-CEM leukemia 36.1%

C[C@@H]1CC[C@@H]2[C@@H]1[C@H](OC(=O)c1ccc3ccccc3c1)[C@]1(C3CCCCC3)C[C@@H](OC(=O)CO)[C@@]2(C)O1
inactive: HCT-15 colon 40.9% | HT29 colon 20.7% | SNB-75 CNS 64.9% | SNB-19 CNS 84.1% | U251 CNS 48.9% | PC-3 prostate 22.2% | SK-MEL-5 melanoma 88.6% | UACC-62 melanoma 73.6% | SK-MEL-28 melanoma 70.2% | SK-MEL-2 melanoma 69.5% | EKVX NSCLC 62% | SN12C renal 24% | TK-10 renal 79.2% | CCRF-CEM leukemia 48.3%
active: UO-31 renal -43.6% | ACHN renal 7.83% | CAKI-1 renal -31% | A498 renal -85%

COc1ccc(Oc2nc(Nc3ccc(N4CCCCC4)nc3)ncc2NC(=O)c2cc(OC)cc(OC)c2)cc1
inactive: HCT-15 colon 17.8% | HT29 colon 13.8% | SNB-75 CNS 34.1% | SNB-19 CNS 41.5% | U251 CNS 35.1% | PC-3 prostate 35.6% | SK-MEL-5 melanoma 28.7% | UACC-62 melanoma 18.8% | SK-MEL-28 melanoma 53.9% | SK-MEL-2 melanoma 41.2% | EKVX NSCLC 40.8% | SN12C renal 53.2% | UO-31 renal 33.3% | TK-10 renal 75.5% | ACHN renal 28.8% | CAKI-1 renal 41.8% | A498 renal 39.1% | CCRF-CEM leukemia 20%

COC(=O)c1ccc2oc(NC(=O)c3ccc(N4CCOCC4)c([N+](=O)[O-])c3)nc2c1
inactive: HCT-15 colon 107% | HT29 colon 95.6% | SNB-75 CNS 79.7% | SNB-19 CNS 92.4% | U251 CNS 92.2% | PC-3 prostate 89.5% | SK-MEL-5 melanoma 104% | UACC-62 melanoma 90.6% | SK-MEL-28 melanoma 97.4% | SK-MEL-2 melanoma 99.5% | EKVX NSCLC 96.6% | UO-31 renal 75.4% | TK-10 renal 115% | ACHN renal 94.1% | CAKI-1 renal 85.9% | A498 renal 98.5% | CCRF-CEM leukemia 90.3%

Cn1c(NCCc2ccc(O)c(O)c2)nc2c1c(=O)n(Cc1ccc(Cl)cc1)c(=O)n2C
inactive: HCT-15 colon 40.7% | HT29 colon 101% | SNB-75 CNS 57.1% | SNB-19 CNS 93% | U251 CNS 104% | PC-3 prostate 60% | SK-MEL-5 melanoma 75.3% | UACC-62 melanoma 82.7% | SK-MEL-28 melanoma 86% | SK-MEL-2 melanoma 95% | EKVX NSCLC 84.8% | SN12C renal 82.7% | UO-31 renal 29.8% | TK-10 renal 69.9% | ACHN renal 39.5% | CAKI-1 renal 38.7% | A498 renal 86.2% | CCRF-CEM leukemia 12.8%

C=C1c2c(C)nn(-c3ccc(S(N)(=O)=O)cc3)c2N(C)C23CC1C1(C)c4c(C)nn(-c5ccc(S(N)(=O)=O)cc5)c4N(C)C(C)(CC12)C3 (centres undefined)
inactive: HCT-15 colon 14.6% | HT29 colon 13.6% | SNB-75 CNS 76% | SNB-19 CNS 43% | U251 CNS 24.7% | PC-3 prostate 23.6% | SK-MEL-5 melanoma 45.5% | UACC-62 melanoma 37.5% | SK-MEL-28 melanoma 30.7% | SK-MEL-2 melanoma 44.7% | EKVX NSCLC 29.6% | SN12C renal 32.4% | UO-31 renal 25.5% | TK-10 renal 46.6% | ACHN renal 14.1% | CAKI-1 renal 40.7% | A498 renal 75.3% | CCRF-CEM leukemia 18.7%

CC(=O)c1ccc2c(c1)CCN2
inactive: HCT-15 colon 105% | HT29 colon 101% | SNB-75 CNS 93.1% | SNB-19 CNS 98.3% | U251 CNS 97.1% | PC-3 prostate 98.6% | SK-MEL-5 melanoma 105% | UACC-62 melanoma 102% | SK-MEL-28 melanoma 109% | SK-MEL-2 melanoma 104% | EKVX NSCLC 117% | UO-31 renal 94.2% | TK-10 renal 98.1% | ACHN renal 100% | CAKI-1 renal 111% | A498 renal 117% | CCRF-CEM leukemia 94.9% | MOLT-4 leukemia 94.2%

Cc1c(C(=O)O[C@H]2[C@@H]3[C@H](C)CC[C@H]3[C@]3(C)O[C@@]2(C2CCCCC2)C[C@H]3OC(=O)CO)ccc2ccccc12
active: HT29 colon -4.24% | U251 CNS 4.41% | PC-3 prostate 9.25% | SN12C renal -1.88% | UO-31 renal -11.7% | ACHN renal -36.4% | CAKI-1 renal 0.73% | A498 renal -76.6% | CCRF-CEM leukemia -4.66%
inactive: HCT-15 colon 14.2% | SNB-75 CNS 82.6% | SNB-19 CNS 60.8% | SK-MEL-5 melanoma 68.6% | UACC-62 melanoma 61.3% | SK-MEL-28 melanoma 59.7% | SK-MEL-2 melanoma 40.3% | EKVX NSCLC 41.8%
